For eight compounds, Percent Effect results are on record in ChEMBL document CHEMBL3988442, “University of Dundee, Small-Polar-MMV Screening Library” (2021).

Parameters in all cases: scale not given: direction of the effect not stated beside the values
Test [1] has as its target Protein translocase subunit SecA (Escherichia coli (strain K12)) (UniProt P10408). Kind of test: Assay to Identify E. coli SecA ATPase Inhibitors. The class given is functional. Particulars: 30 µM.
Test [2] has as its target T1, Ubiquitin-activating enzyme e1, putative (Leishmania donovani (strain BPK282A1)) (UniProt E9BSI1).
T1 sequence (whole entry): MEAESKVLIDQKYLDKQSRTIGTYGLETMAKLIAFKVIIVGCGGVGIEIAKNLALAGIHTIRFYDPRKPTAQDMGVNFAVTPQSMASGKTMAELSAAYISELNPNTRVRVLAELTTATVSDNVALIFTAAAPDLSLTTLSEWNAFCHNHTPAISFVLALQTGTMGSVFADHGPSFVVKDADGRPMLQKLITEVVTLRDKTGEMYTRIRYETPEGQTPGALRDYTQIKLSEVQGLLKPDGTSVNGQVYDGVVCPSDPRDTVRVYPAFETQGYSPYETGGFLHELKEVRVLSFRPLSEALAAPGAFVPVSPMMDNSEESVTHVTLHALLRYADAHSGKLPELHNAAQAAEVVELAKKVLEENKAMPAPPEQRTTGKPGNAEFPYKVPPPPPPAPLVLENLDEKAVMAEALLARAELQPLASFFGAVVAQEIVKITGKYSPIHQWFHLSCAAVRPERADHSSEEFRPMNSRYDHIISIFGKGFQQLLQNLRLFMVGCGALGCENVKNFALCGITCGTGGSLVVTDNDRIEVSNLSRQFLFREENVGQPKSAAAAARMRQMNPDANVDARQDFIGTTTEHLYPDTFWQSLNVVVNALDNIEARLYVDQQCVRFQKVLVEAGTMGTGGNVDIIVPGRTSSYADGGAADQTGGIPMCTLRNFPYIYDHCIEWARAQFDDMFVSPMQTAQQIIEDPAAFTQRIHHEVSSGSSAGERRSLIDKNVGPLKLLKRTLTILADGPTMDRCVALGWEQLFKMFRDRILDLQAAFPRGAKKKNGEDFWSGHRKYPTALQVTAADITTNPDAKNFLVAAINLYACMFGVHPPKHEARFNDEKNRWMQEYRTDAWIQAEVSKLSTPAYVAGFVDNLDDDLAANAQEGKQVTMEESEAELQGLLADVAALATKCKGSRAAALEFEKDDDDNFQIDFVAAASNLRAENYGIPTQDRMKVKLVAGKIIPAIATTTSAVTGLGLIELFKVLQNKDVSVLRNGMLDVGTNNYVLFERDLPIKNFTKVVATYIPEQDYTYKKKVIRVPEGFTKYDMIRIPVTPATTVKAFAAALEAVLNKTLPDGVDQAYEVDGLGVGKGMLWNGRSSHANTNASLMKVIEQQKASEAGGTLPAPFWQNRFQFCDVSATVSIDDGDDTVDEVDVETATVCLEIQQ
Put plainly: Leishmania donovani Ubiquitin Activating Enzyme (LdE1). Type of test: functional. Particulars: 30 µM.

Test [3] has as its target AMP-activated protein kinase, AMPK (Homo sapiens) (UniProt P54646+O43741+P54619+Q9UGJ0+Q9Y478+Q13131+Q9UGI9). Put plainly: AMP-dependent Kinase enzyme assay. An in vitro enzyme assay that detects ADP turnover that is directly proportional to AMPK activity. This uses naive AMPK that is activated during the assay with MK-8722. The class given is functional. Particulars: 30 µM.

In test [4] the target is Sialic acid-binding Ig-like lectin 9 (Homo sapiens) (UniProt Q9Y336). Put plainly: Hs-Siglec9 ALPHAscreen SOP 20170721. Particulars: 10 µM.
Sequence of Sialic acid-binding Ig-like lectin 9 (Homo sapiens) (Q9Y336 whole entry): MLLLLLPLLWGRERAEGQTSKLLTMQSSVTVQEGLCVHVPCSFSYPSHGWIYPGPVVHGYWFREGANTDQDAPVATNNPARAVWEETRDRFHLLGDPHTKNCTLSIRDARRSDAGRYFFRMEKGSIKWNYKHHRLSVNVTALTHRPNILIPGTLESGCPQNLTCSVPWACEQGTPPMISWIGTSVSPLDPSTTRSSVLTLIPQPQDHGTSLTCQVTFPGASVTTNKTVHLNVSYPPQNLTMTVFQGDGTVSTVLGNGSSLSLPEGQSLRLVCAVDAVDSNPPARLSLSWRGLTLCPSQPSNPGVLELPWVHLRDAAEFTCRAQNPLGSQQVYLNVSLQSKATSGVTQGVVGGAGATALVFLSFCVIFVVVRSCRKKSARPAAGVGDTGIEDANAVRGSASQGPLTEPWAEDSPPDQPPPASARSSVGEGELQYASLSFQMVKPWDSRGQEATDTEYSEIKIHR
Test [5] relates to Trypanosoma cruzi. Kind of test: Trypanosoma cruzi phosphomannomutase and mannose-1-phosphate guanylyltransferase assay. Type of test: functional. Particulars: 10 µM.
Test [6] deals with T2, Arginase-2, mitochondrial (Homo sapiens) (UniProt P78540).
T2 sequence (whole entry): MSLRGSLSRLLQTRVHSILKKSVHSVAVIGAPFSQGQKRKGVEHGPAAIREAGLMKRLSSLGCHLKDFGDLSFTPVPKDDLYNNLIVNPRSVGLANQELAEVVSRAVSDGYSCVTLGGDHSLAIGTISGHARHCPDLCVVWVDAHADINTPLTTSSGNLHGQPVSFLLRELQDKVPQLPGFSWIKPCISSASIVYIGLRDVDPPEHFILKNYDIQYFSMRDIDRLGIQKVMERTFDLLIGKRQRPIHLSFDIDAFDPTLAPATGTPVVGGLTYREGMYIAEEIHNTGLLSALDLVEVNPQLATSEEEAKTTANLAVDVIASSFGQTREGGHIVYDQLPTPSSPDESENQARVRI
Put plainly: in vitro enzyme assay to detect the production of urea directly proportional to the activity of Arginase II. Also: in the data most compounds retested in dose-response had high values. Type of test: functional. Particulars: 33.3 µM.

Test [7] addresses T3, Proteasome subunit beta (Trypanosoma cruzi) (UniProt O96673).
T3 sequence (whole entry): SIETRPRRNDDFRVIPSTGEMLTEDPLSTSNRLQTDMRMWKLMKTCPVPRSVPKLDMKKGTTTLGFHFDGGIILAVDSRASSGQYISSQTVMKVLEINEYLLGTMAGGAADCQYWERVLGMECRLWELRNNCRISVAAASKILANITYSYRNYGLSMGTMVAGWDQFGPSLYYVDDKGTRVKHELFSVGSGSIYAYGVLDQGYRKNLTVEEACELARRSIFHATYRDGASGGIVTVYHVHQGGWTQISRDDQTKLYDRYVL
Kind of test: Trypanosoma cruzi proteasome chymotrypsin-like activity (TcProtChymo) assay. Also: in the data most compounds retested in dose-response had high values. The class given is functional. Particulars: 9.37 µM.

The species entered for test [8] is Homo sapiens. Put plainly: To identify inhibition of the IFN signalling (Jak-Stat) pathway via expression of an eGFP reporter gene under the control of an IFN-stimulated response element (ISRE) containing MxA promoter. Type of test: functional. Particulars: 30 µM. In general terms: Reporter assays use an easily measured gene product as a stand-in for the process of interest.

The target of test [9] is T4, Tyrosyl-tRNA synthetase, putative (Trypanosoma cruzi (strain CL Brener)) (UniProt Q4DSP6).
T4 sequence (whole entry): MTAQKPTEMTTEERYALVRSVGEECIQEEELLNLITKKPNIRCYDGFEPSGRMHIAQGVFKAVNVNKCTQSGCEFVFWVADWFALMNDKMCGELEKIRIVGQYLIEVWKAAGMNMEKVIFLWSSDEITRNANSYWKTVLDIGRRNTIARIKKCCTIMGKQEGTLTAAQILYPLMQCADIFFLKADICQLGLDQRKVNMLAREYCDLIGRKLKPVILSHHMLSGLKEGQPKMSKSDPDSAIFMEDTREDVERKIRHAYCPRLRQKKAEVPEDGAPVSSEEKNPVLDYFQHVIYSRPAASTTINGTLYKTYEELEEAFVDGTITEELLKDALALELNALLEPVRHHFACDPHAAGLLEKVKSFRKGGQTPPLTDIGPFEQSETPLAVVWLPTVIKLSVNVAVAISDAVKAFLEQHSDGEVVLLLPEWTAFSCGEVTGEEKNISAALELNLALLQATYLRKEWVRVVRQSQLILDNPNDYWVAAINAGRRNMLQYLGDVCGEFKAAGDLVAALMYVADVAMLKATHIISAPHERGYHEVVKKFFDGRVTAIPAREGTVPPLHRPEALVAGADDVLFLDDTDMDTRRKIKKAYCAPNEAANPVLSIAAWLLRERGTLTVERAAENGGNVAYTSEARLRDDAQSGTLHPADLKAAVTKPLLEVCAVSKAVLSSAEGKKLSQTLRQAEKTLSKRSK
Put plainly: Trypanosoma cruzi tyrosyl tRNA synthetase (TcYRS) _High Tyrosine SOP. Also: in the data most compounds retested in dose-response had high values. Type of test: functional. Particulars: 30 µM.

Test [10] deals with T4, Tyrosyl-tRNA synthetase, putative (Trypanosoma cruzi (strain CL Brener)). Put plainly: Trypanosoma cruzi tyrosyl tRNA synthetase (TcYRS) SOP. Type of test: functional. Particulars: 30 µM.
The target in test [11] is Chromo domain-containing protein 1 (Saccharomyces cerevisiae (strain ATCC 204508 / S288c) (Baker's yeast)) (UniProt P32657). Kind of test: ScCHD-1 Enzyme Inhibition Assay. Also: in the data most compounds retested in dose-response had high values. The class given is functional. Particulars: 30 µM.
Sequence of Chromo domain-containing protein 1 (Saccharomyces cerevisiae (strain ATCC 204508 / S288c) (Baker's yeast)) (P32657 whole entry, the tested form may be a part): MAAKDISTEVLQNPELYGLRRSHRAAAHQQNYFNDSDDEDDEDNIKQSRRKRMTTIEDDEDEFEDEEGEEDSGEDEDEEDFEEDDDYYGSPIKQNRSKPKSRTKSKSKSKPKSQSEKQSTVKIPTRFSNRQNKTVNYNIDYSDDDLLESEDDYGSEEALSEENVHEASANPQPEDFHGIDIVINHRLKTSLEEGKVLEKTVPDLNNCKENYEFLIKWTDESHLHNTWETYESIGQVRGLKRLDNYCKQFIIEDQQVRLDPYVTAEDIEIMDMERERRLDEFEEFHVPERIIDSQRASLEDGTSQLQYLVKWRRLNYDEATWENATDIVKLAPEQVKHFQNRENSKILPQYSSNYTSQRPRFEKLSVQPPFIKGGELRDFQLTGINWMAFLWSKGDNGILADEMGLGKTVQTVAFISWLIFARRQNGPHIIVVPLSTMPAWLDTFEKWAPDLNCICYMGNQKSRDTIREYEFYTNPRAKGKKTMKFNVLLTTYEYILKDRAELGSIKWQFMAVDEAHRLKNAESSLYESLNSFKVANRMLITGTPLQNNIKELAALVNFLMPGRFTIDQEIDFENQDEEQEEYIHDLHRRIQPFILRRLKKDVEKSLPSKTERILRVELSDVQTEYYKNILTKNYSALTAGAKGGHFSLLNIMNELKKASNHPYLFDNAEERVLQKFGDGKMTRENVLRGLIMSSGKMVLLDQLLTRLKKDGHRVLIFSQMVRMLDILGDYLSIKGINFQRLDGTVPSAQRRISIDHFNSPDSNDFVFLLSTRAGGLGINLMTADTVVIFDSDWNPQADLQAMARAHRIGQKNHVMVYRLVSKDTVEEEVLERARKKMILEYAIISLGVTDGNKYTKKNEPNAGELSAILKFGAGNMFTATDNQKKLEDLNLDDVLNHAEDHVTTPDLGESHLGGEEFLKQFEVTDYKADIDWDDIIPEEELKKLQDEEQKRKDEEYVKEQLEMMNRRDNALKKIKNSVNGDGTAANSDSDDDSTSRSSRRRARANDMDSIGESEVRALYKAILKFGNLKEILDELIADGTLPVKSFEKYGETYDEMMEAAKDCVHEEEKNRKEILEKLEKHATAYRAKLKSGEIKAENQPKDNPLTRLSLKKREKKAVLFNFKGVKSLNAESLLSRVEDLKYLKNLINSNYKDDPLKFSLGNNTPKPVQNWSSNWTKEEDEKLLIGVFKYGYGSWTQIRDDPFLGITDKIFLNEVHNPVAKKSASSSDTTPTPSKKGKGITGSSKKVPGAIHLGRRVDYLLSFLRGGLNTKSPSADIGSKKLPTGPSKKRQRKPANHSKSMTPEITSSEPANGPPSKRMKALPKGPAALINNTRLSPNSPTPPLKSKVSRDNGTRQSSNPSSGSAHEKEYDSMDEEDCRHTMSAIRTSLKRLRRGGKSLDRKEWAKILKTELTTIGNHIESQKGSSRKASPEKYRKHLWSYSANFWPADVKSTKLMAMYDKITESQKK

SMILES strings stand for the structures. For some of these results: Potency and affinity values are given separately.

Sequence of Protein translocase subunit SecA (Escherichia coli (strain K12)) (P10408 whole entry): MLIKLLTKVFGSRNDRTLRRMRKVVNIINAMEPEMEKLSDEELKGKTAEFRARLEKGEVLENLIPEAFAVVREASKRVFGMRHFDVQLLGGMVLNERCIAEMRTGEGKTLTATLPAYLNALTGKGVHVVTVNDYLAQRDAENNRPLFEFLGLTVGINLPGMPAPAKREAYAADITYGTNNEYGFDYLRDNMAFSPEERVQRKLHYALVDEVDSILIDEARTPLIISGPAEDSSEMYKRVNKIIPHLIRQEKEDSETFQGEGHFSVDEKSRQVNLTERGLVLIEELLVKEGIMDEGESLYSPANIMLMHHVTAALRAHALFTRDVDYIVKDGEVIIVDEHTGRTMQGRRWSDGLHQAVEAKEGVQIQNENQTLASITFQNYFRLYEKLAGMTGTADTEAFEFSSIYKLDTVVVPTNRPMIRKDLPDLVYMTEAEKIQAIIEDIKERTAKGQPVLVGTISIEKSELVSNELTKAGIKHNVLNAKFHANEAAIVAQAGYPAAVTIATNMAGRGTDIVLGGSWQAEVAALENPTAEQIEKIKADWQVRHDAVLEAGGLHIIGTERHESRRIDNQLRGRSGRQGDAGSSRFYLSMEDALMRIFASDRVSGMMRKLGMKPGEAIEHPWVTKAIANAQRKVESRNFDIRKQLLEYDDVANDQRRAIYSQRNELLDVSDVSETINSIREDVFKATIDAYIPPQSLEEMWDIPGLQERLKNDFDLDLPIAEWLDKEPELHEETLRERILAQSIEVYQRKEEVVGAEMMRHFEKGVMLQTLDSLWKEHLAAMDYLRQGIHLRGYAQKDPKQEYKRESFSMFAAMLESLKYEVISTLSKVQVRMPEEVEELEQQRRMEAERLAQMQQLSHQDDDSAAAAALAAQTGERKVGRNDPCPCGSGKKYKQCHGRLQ

With `CC(C)c1nn(CC(=O)N2CCCCC2)c(=O)c2c1cnn2C(C)(C)C`, the Percent Effect was -2.78% in test [1]; 11% in test [2]; -3.21% in [3]; -1.33% in [4]; -4.31% in test [5]; 0.455% in test [6]. Moreover, the Percent Effect was 16.5% in test [7]; 17.3% in test [8]; 2.15% in test [9]; 12.5% in test [10]; -6.96% in [11].

For the compound `Cn1cc(C(=O)NC2CCN(C(=O)NCCSC(F)(F)F)CC2)cn1`, the Percent Effect in test [1] was -1.89%; in test [2], 13.9%; in test [3], 2.72%; in test [4], 2.15%; in [5], -1.13%; in test [6], -0.215%. In addition, the Percent Effect was 13% in test [7]; 8.82% in test [8]; 9.38% in test [9]; 17.7% in test [10]; -19.9% in [11].

In the case of `CS(=O)(=O)NC1CCN(C(=O)NCCNc2ccccn2)CC1`, the Percent Effect in test [1] is -6.26%; in test [2] it was 10.8%; in test [3], 0.725%; in test [4], -1.36%; in test [5], -10.7%; in [6], 3.14%. For the same compound, the Percent Effect was 4.85% in test [7]; 14.7% in test [8]; -0.99% in test [9]; 1.22% in test [10]; -1.89% in test [11].

For the compound `CCCS(=O)(=O)N1CCC2(CN(c3ccsc3)C(=O)CN2C)C1` (stereo not drawn), the Percent Effect in [1] is -3.95%; in test [2] it was 8.11%; in test [3], -1%; in [4], -0.171%; in [5] it was 2.34%; in test [6], 5.83%. Besides, the Percent Effect in [7] is 10.6%; in test [8], -4.15%; in test [9], 9.9%; in test [10] it was 6.1%; in test [11], -1.58%.

In the case of `c1nc(CCC2CCCN2)cc(N2CCCOCC2)n1` (stereo not drawn), the Percent Effect in test [1] is -4.1%; in [2], 9.46%; in test [3] it was 11.8%; in test [4], -4.56%; in test [5], -6.13%; in [6] it was -3.02%. The Percent Effect was 9.36% in [7]; 10.3% in test [8]; 3.23% in test [9]; 6.49% in test [10]; -5.74% in test [11].

Regarding `Cc1cc(C[C@@H]2COC[C@@H]2NC(=O)Cn2c(=O)oc3ccccc32)on1`, the Percent Effect in [1] is -0.169%; in test [2], 5.48%; in test [3] it was 1.35%; in [4], -2.12%; in test [5], 3.33%; in test [6], 8.64%. Further, the Percent Effect is 1.77% in test [7]; -6.43% in test [8]; 4.3% in test [9]; 7.5% in test [10]; 1.28% in [11].

As for `O=C1NC(c2ccccc2)=N[C@@]12CC[C@@H]1CN(Cc3ccccc3)C[C@@H]12`, the Percent Effect was -1.1% in test [1]; 10.7% in [2]; -2.75% in test [3]; 0.12% in test [4]; 2.12% in test [5]; -43.5% in test [6]. The Percent Effect in [7] was 7.18%; in test [8] it was 3.72%; in [9], 10.4%; in test [10], 27.5%; in test [11] it was -8.07%.

Regarding `O=S(=O)(c1ccccc1)N1CCC2(CCCN2CC2CCCC2)C1` (stereo not drawn), the Percent Effect in [1] is -2.93%; in test [2], -21.6%; in test [3], -3%; in [4], 2.91%; in [5] it was -0.489%; in test [6], 4.78%. The Percent Effect in test [7] was 13.3%; in test [8], -13.9%; in test [9], 6.49%; in [10], 5.13%; in test [11] it was 11%.
